Reference: PubChem BioAssay
Calls of active or inactive are those of the source.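 Rule for the calls: active = mean inhibition over 43.08%, the solvent-only control mean plus 3 SD; inactive = the rest.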

Each molecule was assayed against Nuclear receptor coactivator 3 (Homo sapiens) (UniProt Q9Y6Q9) (assay: NCOA3 GAL4-fusion reporter inhibition – cell-based, luminescence, quadruplicate, confirmation (AID 588792;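 note: 0% = DMSO treated cells and 100% = gossypol at 36 µM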)). Conditions: HEK293 GAL4-SRC3 luciferase reporter, at 3.6 µM, hits give high values.
Nuclear receptor coactivator 3 (Homo sapiens), sequence (Q9Y6Q9 whole entry, looked up, the tested form may be a part): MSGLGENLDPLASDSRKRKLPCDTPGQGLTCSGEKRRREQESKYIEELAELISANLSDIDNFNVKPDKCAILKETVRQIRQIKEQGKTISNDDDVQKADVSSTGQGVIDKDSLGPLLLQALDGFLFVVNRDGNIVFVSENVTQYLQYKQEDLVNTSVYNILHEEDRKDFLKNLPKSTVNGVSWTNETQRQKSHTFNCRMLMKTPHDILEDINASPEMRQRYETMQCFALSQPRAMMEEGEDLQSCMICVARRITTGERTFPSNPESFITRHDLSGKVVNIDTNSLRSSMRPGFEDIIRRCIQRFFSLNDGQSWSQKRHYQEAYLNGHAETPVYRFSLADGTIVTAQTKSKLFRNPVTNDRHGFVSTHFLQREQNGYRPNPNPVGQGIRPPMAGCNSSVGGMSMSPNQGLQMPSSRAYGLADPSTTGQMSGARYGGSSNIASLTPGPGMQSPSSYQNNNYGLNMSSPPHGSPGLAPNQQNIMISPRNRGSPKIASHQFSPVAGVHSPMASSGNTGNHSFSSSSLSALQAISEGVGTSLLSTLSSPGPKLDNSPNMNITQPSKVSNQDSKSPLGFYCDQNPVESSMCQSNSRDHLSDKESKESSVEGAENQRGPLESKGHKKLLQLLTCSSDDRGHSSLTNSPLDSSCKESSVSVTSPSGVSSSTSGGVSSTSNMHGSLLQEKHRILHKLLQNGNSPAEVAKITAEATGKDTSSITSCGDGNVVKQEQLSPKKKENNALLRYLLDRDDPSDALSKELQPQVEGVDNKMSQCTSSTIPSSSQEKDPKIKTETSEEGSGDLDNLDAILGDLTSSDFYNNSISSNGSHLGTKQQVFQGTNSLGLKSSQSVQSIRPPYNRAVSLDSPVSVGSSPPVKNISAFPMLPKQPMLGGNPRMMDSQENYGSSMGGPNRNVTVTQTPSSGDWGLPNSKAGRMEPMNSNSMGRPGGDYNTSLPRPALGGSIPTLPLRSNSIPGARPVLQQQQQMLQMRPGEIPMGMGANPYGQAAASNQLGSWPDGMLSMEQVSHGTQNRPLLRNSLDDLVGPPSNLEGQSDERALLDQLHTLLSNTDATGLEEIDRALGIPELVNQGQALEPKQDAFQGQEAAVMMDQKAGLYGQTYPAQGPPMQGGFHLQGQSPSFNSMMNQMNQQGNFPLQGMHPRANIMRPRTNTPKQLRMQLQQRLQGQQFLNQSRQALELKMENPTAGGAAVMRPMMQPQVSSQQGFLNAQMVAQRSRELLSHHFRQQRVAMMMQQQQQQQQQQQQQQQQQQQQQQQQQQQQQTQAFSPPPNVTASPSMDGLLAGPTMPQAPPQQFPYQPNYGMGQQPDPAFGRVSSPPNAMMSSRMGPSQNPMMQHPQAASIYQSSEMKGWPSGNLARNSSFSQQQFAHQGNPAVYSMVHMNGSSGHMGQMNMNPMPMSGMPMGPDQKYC

SMILES	inhibition
CC(C)COc1ccc(C(=O)Nc2sc3c(c2C(=O)O)CC(C)(C)OC3)cc1	45.4% (active)
CCN(CC)S(=O)(=O)c1cc(NC(=O)C(C)OC(=O)c2[nH]c(C)c(C(C)=O)c2C)ccc1C (centres undefined)	16% (inactive)
COc1cc(NC(=O)c2cccs2)c(C(=O)OCC(=O)c2cc(C)n(-c3ccc(F)cc3)c2C)cc1OC	5.85% (inactive)
O=C(/C=C/c1ccc([N+](=O)[O-])cc1)c1ccccc(=O)c1O	33% (inactive)
CCn1cc(C(=O)NCc2ccco2)c(=O)c2cc(S(=O)(=O)N3CCCCCC3)ccc21	20% (inactive)
CCOC(=O)C1=CCN(S(=O)(=O)c2ccc(C)cc2)C1c1cccc(Cl)c1 (centres undefined)	15.1% (inactive)
CC(=O)Nc1ccc(S(=O)(=O)Oc2ccccc2N2CCCCC2)cc1	-3.48% (inactive)
CCCC(C(=O)NC(C)(C)C)N(C(=O)c1snc(C(N)=O)c1N)c1ccc2c(c1)OCCO2 (centres undefined)	15.9% (inactive)
COc1ccc(N2CC(C(=O)N/N=C/c3ccccc3)CC2=O)cc1 (centres undefined)	5.28% (inactive)
CCc1[nH]nc2c1C(C1C=CCCC1)C(C#N)=C(N)O2 (centres undefined)	24.7% (inactive)
CC(=O)c1c(C)[nH]c(C(=O)Nc2ccc(Cl)c(S(=O)(=O)N3CCOCC3)c2)c1C	18.6% (inactive)
CCc1ccc(N2CC(C(=O)N/N=C/c3cc([N+](=O)[O-])ccc3O)CC2=O)cc1 (centres undefined)	-9% (inactive)
Cc1ccc(Cl)cc1N1CCN(C(c2ccc(C#N)cc2)c2nnnn2C2CCCC2)CC1 (centres undefined)	1.29% (inactive)
Cc1cccc(Oc2sc(C(=O)c3ccccc3)c(N)c2C#N)c1	34.8% (inactive)
